Here are results for 20 compounds from PubChem BioAssay.

Unmarked numbers belong to inactive results. For some of these results: Results with a measured potency or affinity are listed apart. Activity calls are given as the source filed them. Unless noted, the rule behind the calls is not given here.

Assay [1] is described as follows: antimalarial activity against Dd2 strain (AID 2302;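 active = growth inhibition above 50% at the single 2 µM test dose, taken to imply half-maximal potency below 2 µM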;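 note: 0% = DMSO untreated growth and 100% = chloroquine plus artemisinin killed control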). As to conditions: P. falciparum Dd2 in RBCs, LDH growth readout, 72 h; at 2 µM; active compounds read high.
Assay [2] in a line: HepG2 cytotoxicity, primary screen, cytotoxicity control for P. falciparum antimalarial project, cell-based, ATP luminescence (AID 2303;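 active = inhibition above 50%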;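 note: 0% = DMSO wells and 100% = digitonin-killed cells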). As to conditions: HepG2 viability, 24-48 h, at 10 µM, active compounds read high.
Assay [3] deals with L-lactate dehydrogenase (Plasmodium falciparum (isolate CDC / Honduras)) (UniProt Q27743). The assay is described as follows: PfLDH activity inhibition – cell lysate, 3D7 strain, counter-screen for P. falciparum growth inhibition project (AID 2304).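 Note: 0% = vehicle and 100% = reference inhibitor.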 As to conditions: P. falciparum 3D7 crude extract, LDH APAD/NBT absorbance; at 2 µM; active compounds read high. For orientation: The purpose of a counterscreen is to sort out artefacts and off-target activity.
Chain of L-lactate dehydrogenase (Plasmodium falciparum (isolate CDC / Honduras)) (Q27743 whole entry, looked up): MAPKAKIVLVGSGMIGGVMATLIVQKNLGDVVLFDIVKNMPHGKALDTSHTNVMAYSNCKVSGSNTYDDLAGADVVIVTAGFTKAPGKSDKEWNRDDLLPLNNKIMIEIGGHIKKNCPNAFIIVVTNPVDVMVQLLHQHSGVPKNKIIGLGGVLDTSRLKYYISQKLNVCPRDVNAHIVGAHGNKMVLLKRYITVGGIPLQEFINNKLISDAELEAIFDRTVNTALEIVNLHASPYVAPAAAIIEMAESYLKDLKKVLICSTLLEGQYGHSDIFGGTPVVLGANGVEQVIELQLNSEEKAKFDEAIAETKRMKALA

A short description of assay [4]: inhibition of 3D7 malaria parasite growth – strain 3D7 (AID 2306).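 Note: 0% = DMSO wells and 100% = chloroquine plus artemisinin control wells.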 As to conditions: P. falciparum 3D7 erythrocytic growth, LDH absorbance, 72 h; at 2 µM; active compounds read high.
The target in assay [5] is Calcium-dependent protein kinase 1 (Plasmodium falciparum (isolate 3D7)) (UniProt P62344). The assay is described as follows: PfCDPK1 kinase inhibitors, biochemical, TCAMS library (AID 1159585; cut-off not given, nearly all actives have IC50 up to about 0.98 µM;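 note: inhibitors leave more ATP so luminescence rises with inhibition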). As to conditions: recombinant PfCDPK1, Kinase-Glo ATP depletion luminescence.
Chain of Calcium-dependent protein kinase 1 (Plasmodium falciparum (isolate 3D7)) (P62344 whole entry, looked up): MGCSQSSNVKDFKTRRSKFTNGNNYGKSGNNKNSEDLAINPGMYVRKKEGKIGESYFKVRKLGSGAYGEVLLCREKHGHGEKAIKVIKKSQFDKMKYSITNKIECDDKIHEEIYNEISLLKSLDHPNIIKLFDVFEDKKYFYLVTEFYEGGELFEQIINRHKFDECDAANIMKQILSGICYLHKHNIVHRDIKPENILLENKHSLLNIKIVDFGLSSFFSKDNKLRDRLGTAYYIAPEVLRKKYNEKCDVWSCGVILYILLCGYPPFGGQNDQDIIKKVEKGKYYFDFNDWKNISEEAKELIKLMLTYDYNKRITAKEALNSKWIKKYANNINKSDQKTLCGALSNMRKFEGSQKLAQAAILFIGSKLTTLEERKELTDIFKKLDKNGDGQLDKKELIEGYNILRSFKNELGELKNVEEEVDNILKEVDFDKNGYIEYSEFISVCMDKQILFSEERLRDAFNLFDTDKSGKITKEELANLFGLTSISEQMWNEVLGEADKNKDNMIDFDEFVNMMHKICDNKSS
In assay [6] the target is Plasmodium falciparum protein kinase 6 (PK6, PF3D7_1337100) (UniProt Q8IDW1). The assay is described as follows: PfPK6 kinase inhibitors, biochemical, TCAMS library (AID 1159586). The following applies: recombinant PfPK6, Kinase-Glo ATP depletion luminescence. (In general: Kinase-Glo measures the ATP left after a reaction by luminescence.)
Chain of Plasmodium falciparum protein kinase 6 (PK6, PF3D7_1337100) (Q8IDW1 1-305): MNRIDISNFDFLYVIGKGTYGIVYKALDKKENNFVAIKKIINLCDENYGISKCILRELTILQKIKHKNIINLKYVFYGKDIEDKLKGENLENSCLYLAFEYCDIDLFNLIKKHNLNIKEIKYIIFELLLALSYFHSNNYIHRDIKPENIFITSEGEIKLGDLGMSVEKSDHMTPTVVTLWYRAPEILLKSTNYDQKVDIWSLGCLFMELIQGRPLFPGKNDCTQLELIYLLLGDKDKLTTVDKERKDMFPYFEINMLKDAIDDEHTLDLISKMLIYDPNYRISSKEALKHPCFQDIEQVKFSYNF
For assay [7], the target named is Protein kinase 7 (PK7), Plasmodium falciparum 3D7 (PF3D7_0213400) (UniProt Q7YTF7). Description: inhibition of Plasmodium PK7 catalytic activity – biochemical, TCAMS antimalarial set, Kinase-Glo luminescence (AID 1159587). The following applies: recombinant PfPK7, Kinase-Glo ATP depletion luminescence.
Chain of Protein kinase 7 (PK7), Plasmodium falciparum 3D7 (PF3D7_0213400) (Q7YTF7 1-343): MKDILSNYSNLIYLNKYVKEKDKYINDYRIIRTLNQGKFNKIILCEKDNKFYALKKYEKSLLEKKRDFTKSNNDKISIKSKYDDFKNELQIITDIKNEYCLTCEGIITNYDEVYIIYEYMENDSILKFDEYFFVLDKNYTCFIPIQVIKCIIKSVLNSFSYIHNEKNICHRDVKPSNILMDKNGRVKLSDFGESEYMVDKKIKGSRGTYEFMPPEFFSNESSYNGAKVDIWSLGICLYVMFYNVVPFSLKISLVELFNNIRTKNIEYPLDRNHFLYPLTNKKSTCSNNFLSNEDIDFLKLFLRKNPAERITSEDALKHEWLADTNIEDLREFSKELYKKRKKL
Assay [8] has as its target Calcium-dependent protein kinase 4 (Plasmodium falciparum (isolate 3D7)) (UniProt Q8IBS5). The assay is described as follows: PfCDPK4 kinase inhibitors, biochemical, TCAMS library (AID 1159588; cut-off not given, nearly all actives have IC50 up to about 0.91 µM). As to conditions: recombinant PfCDPK4, Kinase-Glo ATP depletion luminescence.

Chain of Calcium-dependent protein kinase 4 (Plasmodium falciparum (isolate 3D7)) (Q8IBS5 whole entry, looked up): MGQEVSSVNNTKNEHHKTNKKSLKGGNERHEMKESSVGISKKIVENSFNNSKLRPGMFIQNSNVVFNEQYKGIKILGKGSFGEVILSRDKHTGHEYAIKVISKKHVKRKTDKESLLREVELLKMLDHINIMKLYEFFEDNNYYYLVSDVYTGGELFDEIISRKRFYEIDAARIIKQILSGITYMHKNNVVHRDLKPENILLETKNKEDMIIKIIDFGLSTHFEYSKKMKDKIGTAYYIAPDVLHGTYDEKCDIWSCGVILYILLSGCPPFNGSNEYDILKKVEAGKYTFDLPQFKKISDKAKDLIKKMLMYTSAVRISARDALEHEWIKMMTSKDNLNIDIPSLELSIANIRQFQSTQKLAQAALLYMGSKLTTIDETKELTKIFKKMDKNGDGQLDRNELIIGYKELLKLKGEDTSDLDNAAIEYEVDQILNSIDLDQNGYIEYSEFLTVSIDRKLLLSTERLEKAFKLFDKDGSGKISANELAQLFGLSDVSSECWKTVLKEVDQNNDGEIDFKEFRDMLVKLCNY

As to `O=C(Nc1nc2cc(S(=O)(=O)NCc3ccc(Cl)c(Cl)c3)ccc2n1CCCN1CCCC1)c1ccc(Cl)cc1`, the growth inhibition was 16% in assay [1] and 89% (active) in assay [4]. In addition, the values for the inhibition in assay [2] and in assay [3] were 57% (active) and -1%, respectively. Moreover, the outcome in assay [5], in assay [6], in assay [7] and in assay [8] was inactive.

With `Cn1cc(-c2ccccc2C(=O)O)c(=O)c2cc(Cl)ccc21`, the growth inhibition in assay [1] was -4%; in assay [4], 89% (active). Also, the inhibition (as a rule, the relative decrease from the control value, in per cent) is 16% in assay [2] and -1% in assay [3]. Further, the outcome in assay [5], in assay [6], in assay [7] and in assay [8] was inactive.

Regarding `O=C(NC1CC1)c1ccc(N2CCN(Cc3ccc(Cl)cc3)CC2)nc1`, the growth inhibition in assay [1] is 81% (active); in assay [4], 84% (active). Also, the inhibition in assay [2] is 16%; in assay [3], 3%. The result in assay [5], in assay [6], in assay [7] and in assay [8] was inactive.

`CC1(C)N=C(N)N=C(N)N1OCc1ccc2c(c1)OCO2`: the growth inhibition in assay [1] is 86% (active); in assay [4], 93% (active). Moreover, the inhibition is 66% (active) in assay [2] and -3% in assay [3]. Moreover, the outcome in assay [5], in assay [6], in assay [7] and in assay [8] was inactive.

Regarding `CCCc1cc(OCCCOc2ccccc2)ccc1OCCCON1C(N)=NC(N)=NC1(C)C`, the growth inhibition in assay [1] is 96% (active); in assay [4], 94% (active). In addition, the inhibition is 68% (active) in assay [2] and 6% in assay [3]. For the same compound, the outcome in assay [5], in assay [6], in assay [7] and in assay [8] was inactive.

On to `COc1ccc2c(=O)c(-c3ccc(OC(F)(F)F)cc3)c(C)[nH]c2c1`, for which the growth inhibition was 96% (active) in assay [1] and 97% (active) in assay [4]. In addition, the inhibition is 0% in assay [2] and -3% in assay [3]. Moreover, the result in assay [5], in assay [6], in assay [7] and in assay [8] was inactive.

As to `Cc1cc(-c2nc3ccc(C(=O)NCc4ccccc4)cc3n2C2CCN(C(=O)c3ccc(-c4ccccc4)cc3)CC2)ccn1`, the values for the growth inhibition in assay [1] and in assay [4] were 97% (active) and 95% (active), respectively. The inhibition in assay [2] was 36%; in assay [3] it was 1%. In addition, the outcome in assay [5], in assay [6], in assay [7] and in assay [8] was inactive.

On to `Cc1ccc2c(c1)nc(N)n2C[C@H](O)c1ccccc1`, for which the growth inhibition is 74% (active) in assay [1] and 100% (active) in assay [4]. For the same compound, the inhibition in assay [2] was -3%; in assay [3] it was 7%. Also, the outcome in assay [5], in assay [6], in assay [7] and in assay [8] was inactive.

`COC(=O)c1ccc(OCC(O)CO)cc1O` (stereo not given): the growth inhibition in assay [1] is 23%; in assay [4], 101% (active). The inhibition was 4% in assay [2] and 5% in assay [3]. In addition, the result in assay [5], in assay [6], in assay [7] and in assay [8] was inactive.

For the compound `CC(C)CN(c1nc(C(=O)NNC(=O)[C@H](CC2CC2)NC(=O)c2cc3cc(OCCN4CCCCC4)ccc3o2)cs1)C1CC1`, the results for the growth inhibition in assay [1] and in assay [4] were 98% (active) and 97% (active), respectively. Further, the inhibition is 2% in assay [2] and -4% in assay [3]. Moreover, the result in assay [5], in assay [6], in assay [7] and in assay [8] was inactive.

In the case of `CS(=O)(=O)c1ccc(CNCc2cccc(-c3cccc(-c4nc5ccccc5[nH]4)c3)c2)cc1`, the growth inhibition in assay [1] was 47%; in assay [4], 101% (active). Moreover, the inhibition in assay [2] was 3%; in assay [3], -7%. The result in assay [5], in assay [6], in assay [7] and in assay [8] was inactive.

With `FC(F)(F)c1ccc2nc(-c3ccc(-c4ccc(CNCC5CCCO5)cc4)cc3)[nH]c2c1` (stereo not given), the growth inhibition is 100% (active) in assay [1] and 101% (active) in assay [4]. In addition, the results for the inhibition in assay [2] and in assay [3] were 33% and -3%, respectively. Further, the result in assay [5], in assay [6], in assay [7] and in assay [8] was inactive.

Regarding `COc1cc(Cc2cnc(N)nc2N)ccc1OCc1cccc(Oc2ccccc2)c1`, the growth inhibition in assay [1] is 21%; in assay [4], 84% (active). Further, the inhibition in assay [2] was 18%; in assay [3] it was 0%. Besides, the result in assay [5], in assay [6], in assay [7] and in assay [8] was inactive.

Turning to `Oc1ccc(CCNc2nc(NCCCOc3ccccc3-c3ccncc3)nc(N3CCNCC3)n2)cc1`, the growth inhibition in assay [1] was -3%; in assay [4], 96% (active). In addition, the inhibition in assay [2] is 8%; in assay [3], 1%. Further, the outcome in assay [5], in assay [6], in assay [7] and in assay [8] was inactive.

Turning to `Cc1cc(Cl)c(S(=O)(=O)NC(C)(C)C)cc1OCC(=O)NC1CCCCC1`, the growth inhibition was 53% (active) in assay [1] and 93% (active) in assay [4]. The inhibition in assay [2] was 10%; in assay [3], -5%. Also, the outcome in assay [5], in assay [6], in assay [7] and in assay [8] was inactive.

With `CC(C)CCN(Cc1cncn1Cc1cccc(C(F)(F)F)c1)C(=O)c1ccccc1C#N`, the growth inhibition was 96% (active) in assay [1] and 99% (active) in assay [4]. For the same compound, the inhibition was -4% in assay [2] and -2% in assay [3]. Besides, the result in assay [5], in assay [6], in assay [7] and in assay [8] was inactive.

Consider `FC(F)(F)c1ccc2nc(-c3ccc(-c4cccc(CNCc5cnn(-c6ccccc6)n5)c4)cc3)[nH]c2c1`, for which the growth inhibition in assay [1] was 83% (active); in assay [4], 99% (active). Moreover, the inhibition in assay [2] was 19%; in assay [3] it was -1%. In addition, the result in assay [5], in assay [6], in assay [7] and in assay [8] was inactive.

Turning to `Cc1cc(N2CCCN(CC3CCCCC3)CC2)nc(Nc2ccc(Br)cc2)n1`, the growth inhibition in assay [1] is 54% (active); in assay [4], 95% (active). For the same compound, the inhibition in assay [2] is 24%; in assay [3] it was -1%. Moreover, the result in assay [5], in assay [6], in assay [7] and in assay [8] was inactive.

Regarding `O=S(=O)(c1ccc(OCc2ccc(Cl)cc2)cc1)c1cc2c(cc1OCc1ccccc1)CCN(CC1CC1)CC2`, the values for the growth inhibition in assay [1] and in assay [4] were -2% and 82% (active), respectively. Moreover, the inhibition in assay [2] is 19%; in assay [3] it was -3%. The result in assay [5], in assay [6], in assay [7] and in assay [8] was inactive.

For the compound `CC(C)(C)OC(=O)n1cc(C2CCN(CCCC34CCCc5cccc(c53)NC4=O)CC2)c2ccncc21` (stereo not given), the growth inhibition in assay [1] was -2%; in assay [4], 92% (active). Also, the inhibition in assay [2] is 20%; in assay [3], -5%. The result in assay [5], in assay [6], in assay [7] and in assay [8] was inactive.
